# Shown are actives, neighbours in structure and some others; about 6% of the full set was active somewhere.
# D1 ag – Allosteric Agonists of the Human D1 Dopamine Receptor: qHTS; AID 504660, 2011; HEK293 T-REx D1 cells, calcium flux, agonist mode; activation, % at 2 µM; hit rate 1% among 360,000; D(1A) dopamine receptor (Homo sapiens), P21728; in the data active means activation above about 30%; further: 0% is about no effect
#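 Inducible HEK293 T-REx D1 cells, force-coupled to calcium signalling, were plated at 4000 cells/well with tetracycline and held overnight at 30 C. After no-wash calcium dye loading, compound-evoked calcium rise over 180 s flagged agonists.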
# D1 antagonist – Antagonist of Human D 1 Dopamine Receptor: qHTS | AID 504652, 2011 | D(1A) dopamine receptor (Homo sapiens), P21728 | HEK293 TREx D1 cells, calcium flux, dopamine EC80; hits give low values | hit rate 3.2% among 360,000 | activity change, negative = inhibition, % at 10 µM; in the data active means activity change below about -30%; further: on the % scale 0 is the no-effect control and ±100 the full control effect
#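 Compound effects on dopamine-evoked calcium signalling were measured in tetracycline-induced HEK293 Trex D1 cells. Dopamine at EC80 followed a 180 s compound pre-read, and fluorescence was tracked kinetically for 180 s more.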
# BCR signal inh – qHTS Assay to Find Inhibitors of Chronic Active B-Cell Receptor Signaling; Potency, µM (doses to about 46.1 µM), for inactives: at the top dose activity change, negative = inhibition, most hits filed as inhibitors; AID 493014, 2011; ABC-DLBCL IkBa-CBG/CBR reporter, luminescence ratio, 4 h; hit rate 0.05% among 340,000; active means well fitted inhibition curve with a large enough effect in the signal ratio, with a control signal flat, not every such curve was filed as active; inconclusive means small, poorly fitted or top-dose-only effect, or effect the other way, or a change in a side signal; the % refers to the signal ratio;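 further: potency means the concentration at half of the fitted maximal effect; plate controls were basal doxycycline-induced cells for no effect and cells given 10 µM MG132 for full effect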
#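 Doxycycline induced both beetle luciferases in TMD8 lymphoma cells; IKK-driven degradation limits the IkappaBalpha-fused green signal, while red luminescence normalises for cell number and nonspecific effects. Compounds tested up to 46 uM, 4 hrs.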
# DRD3 agonist – qHTS of D3 Dopamine Receptor Agonist: qHTS; AID 652048, 2013; max activation, %; hit rate 0.58% among 410,000; D3R DiscoveRx beta-arrestin cells, luminescence, 90 min; D(3) dopamine receptor (Homo sapiens), P35462; in the data active means max activation above about 30%; further: 0% is about no effect
# Target sequence (P35462 whole entry, looked up): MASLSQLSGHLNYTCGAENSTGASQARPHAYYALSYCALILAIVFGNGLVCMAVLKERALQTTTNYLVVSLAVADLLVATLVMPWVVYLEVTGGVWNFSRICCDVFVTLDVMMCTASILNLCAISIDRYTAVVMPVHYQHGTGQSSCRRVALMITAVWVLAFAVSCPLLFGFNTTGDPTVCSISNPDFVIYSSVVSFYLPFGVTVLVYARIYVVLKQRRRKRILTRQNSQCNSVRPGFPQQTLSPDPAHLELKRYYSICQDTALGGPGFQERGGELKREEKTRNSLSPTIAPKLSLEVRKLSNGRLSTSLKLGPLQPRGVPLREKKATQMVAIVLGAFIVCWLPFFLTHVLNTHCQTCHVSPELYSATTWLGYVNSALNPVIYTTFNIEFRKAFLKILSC
#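 Cells at 1500/well, incubated overnight, then treated with pinned compounds (dopamine as control) for 90 min at 37 degrees C. DiscoveRx reagent added for 30 - 60 minutes at room temperature; luminescence read.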
# D1 potentiator – Potentiators of Human D1 Dopamine Receptor: qHTS | D(1A) dopamine receptor (Homo sapiens), P21728 | HEK293 TREx D1 cells, calcium flux, dopamine EC20 potentiation | potentiation, % at 10 µM | hit rate 0.036% among 360,000 | AID 504651, 2011; in the data active means potentiation above about 30%; further: 0% is about no effect
# DRD3 antagonist – qHTS of D3 Dopamine Receptor Antagonist: qHTS; AID 652054, 2013; hit rate 2.5% among 360,000; D(3) dopamine receptor (Homo sapiens), P35462; max response, negative = inhibition, %; D3R cells, DiscoveRx beta-arrestin luminescence, antagonist mode; hits give low values; in the data active means max response below about -50%; inconclusive means no clear call, values can overlap the other calls; further: on the % scale 0 is the no-effect control and ±100 the full control effect
#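 Cells expressing the human receptor were seeded at 1500 cells/well, incubated overnight at 37 degrees C in 5% CO2, then exposed to library compounds with dopamine controls for 90 minutes at 37 degrees C before luminescent detection.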
# Starred values were filed as active, the others as inactive; ? = inconclusive; . = no result shown; ! = not confirmed by another sample.
SMILES,D1 ag,D1 antagonist,BCR signal inh,DRD3 agonist,D1 potentiator,DRD3 antagonist
CC1(C(=O)NS(=O)(=O)C2CC2)CCCN(C(=O)c2cc3ccccc3s2)C1 (stereo unspecified),.,.,.,-3,.,-23
O=C(CN1CCN(c2ncccn2)CC1)N1CCc2ccccc21,5,-1,?,-21,-4,-82*
OCCN1CCN(c2ncnc3c2ncn3[C@H]2CN(Cc3cccnc3)C[C@@H](CO)O2)CC1,.,.,.,6,.,17
O=C(C1CCCCC1)N1C[C@H](n2cc(C3CC3)nn2)[C@@H](O)C[C@@H]1c1ccc(Cl)cc1,.,.,.,-5,.,?
CCOC(=O)c1c(C(=O)OCC)c(C)n(N2C(=O)CSC2=S)c1C,5,4,1%,-2,-1,-62*
COc1cccc(C(c2ccccc2)N2C3CCC2CN(S(=O)(=O)c2ccc(F)cc2)CC3)c1 (stereo unspecified),62*,-1,9%,-8,-3,?
CCC(C(=O)Nc1ccccc1C(=O)OC)n1nc(C)c2c(C)n(-c3ccc(C)cc3)nc2c1=O (stereo unspecified),3,-1,.,9,0,.
Cc1ccc(-c2n[nH]c(=S)c3ccccc23)cc1,3,-35*,-9%,3,-6,21
COc1cc(NC(=O)C2CC(c3c(F)cccc3Cl)=NO2)cc(OC)c1OC (stereo unspecified),20,-39*,-4%,20,-7,42
O=C(NC1CCN(Cc2ccccc2)CC1)c1[nH]c(C(F)(F)F)nc1-c1ccccc1,.,.,.,-15,.,-85*!
COc1cccc(C(=O)O[C@H]2[C@H](Cc3ccccc3)NS(=O)(=O)[C@H]3C[C@@H]4C=C[C@]23O4)c1,.,.,-3%,-4,.,-52*
COC(=O)c1c(-c2cc(OC)cc(OC)c2)sc2ccc(OC)cc12,.,.,?,62*,.,10
O=C(NCCNc1ccc([N+](=O)[O-])cc1C(F)(F)F)c1ccccc1,6,-31*,7%,5,-18,0
COc1ccc(CCN2CCC(Nc3nc4ccccc4n3Cc3ccc(F)cc3)CC2)cc1,112*,-21,?,-21,7,?
Fc1ccc(CNC(=S)NCc2cccc(Cl)c2)cc1,-1,-33*,2%,-14,-4,-23
CCOC(=O)N1CCN(Cc2nc(-c3ccccc3)no2)CC1,10,17,-5%,1,-2,-20
CCCCNC(=O)Cn1ncc2c(C)n(Cc3cccc(Cl)c3)c(C)c2c1=O,3,2,.,5,1,.
CN(C)CCOCCOc1ccc(Cl)cc1Br,6,-16,-2%,-19,-8,-76*
Cc1ccc(OCC(O)CNC(C)c2ccccc2)cc1C (stereo unspecified),32*,0,-10%,-2,2,-8
CCCCn1c(=N)n(CCOc2ccccc2OC)c2ccccc21,33*,-3,.,-8,-8,.
Cc1ccc(Cl)cc1-c1cc(C(=O)N2CCN(c3ccncc3)CC2)[nH]n1,.,.,.,-16,.,0
CC1CCN(S(=O)(=O)c2ccc(NC(=O)c3cccs3)cc2)CC1,5,-4,3%,-6,-4,0
Cc1ccc(-n2c(=O)c3oc4ccccc4c3n(Cc3cccc(F)c3)c2=O)cc1C,2,-2,.,-22,-6,.
CC1(C(=O)NCc2ccccc2)Cc2c(-c3ccccc3)ccnc2O1 (stereo unspecified),.,.,.,-14,.,?
COc1cccc2cc(C(=O)N3CCN(c4ccccn4)CC3)c(=O)oc12,9,-37*,6%,-4,3,2
SMILES,D1 ag,D1 antagonist,BCR signal inh,DRD3 agonist,D1 potentiator,DRD3 antagonist
CCOc1ccccc1C(=O)NCc1ccc2c(c1)CCN2C(=O)c1ccccc1,5,-38*,?,-8,-4,.
CCOC(=O)[C@]12CCCC=C1N(CCc1ccc(OC)c(OC)c1)C(=O)[C@H](CC(=O)N1CCCCC1)C2,.,.,.,-3,.,7
CCCCC(=O)Nc1ccccc1CC,3,-13,7%,-15,4,-65*
CCCCC[C@H](O)/C=C/C1C(=O)C=C[C@H]1C/C=C\CCCC(=O)OC (stereo partly specified),.,.,.,13,.,6
NCCCC[C@H](NC(=O)[C@@H]1CCCN1C(=O)[C@@H]1CSSC[C@H](NC(=O)CNC(=O)CNC(=O)CN)C(=O)N[C@@H](Cc2ccc(O)cc2)C(=O)N[C@@H](Cc2ccccc2)C(=O)N[C@@H](CCC(N)=O)C(=O)N[C@@H](CC(N)=O)C(=O)N1)C(=O)NCC(N)=O,.,.,.,-16,.,.
Cc1cc2c(s1)c1cnn(Cc3ccc(F)c(C)c3)c(=O)c1n2C,8,-2,.,.,6,.
COc1ccc(C(c2sc3nc(C)nn3c2O)N2CCC(O)CC2)cc1OC (stereo unspecified),4,-1,-15%,-1,-9,-15
COc1ccc2[nH]c(=O)c(CN(Cc3ccco3)Cc3nnnn3Cc3ccccc3)cc2c1,0,6,?,-1,-1,32
COc1ccc(C(=O)c2ccc(Br)cc2)c2ccccc12,0,-40*,-10%,-5,-6,4
O=c1[nH]c2ccccc2nc1-c1nnnn1Cc1ccccc1,.,.,.,-9,.,-17
O=C(O)CP(=O)(O)O,0,-38*,10%,17,-2,-8
O=C(COc1cccnc1[N+](=O)[O-])Nc1cccc(S(=O)(=O)N2CCOCC2)c1,0,-25,?,2,0,13
Cc1ccc(CNC(=O)c2sc3nc4n(c(=O)c3c2C)CCCC4)cc1,28,-26,.,4,-4,.
CCCCC[C@H](C)N1C[C@@H](COCc2ccccc2)Oc2cc(N3CCC[C@H]3C(N)=O)ccc2S1(=O)=O,.,.,.,7,.,23
CC(C)N1CCc2c(sc(NC(=O)c3ccc(S(=O)(=O)N4CCc5ccccc54)cc3)c2C(N)=O)C1,32*,6,?,-6,-3,-27
Cc1cccc(C)c1NC(=O)c1cc(S(N)(=O)=O)c(Cl)cc1O,.,.,.,-1,.,.
CC(=O)Oc1cc2c(cc1OC(C)=O)C(=O)CCCC2,.,.,.,66*,.,-2
CC(C)(C)OC(=O)NCc1ccc(NC(=O)c2nc[nH]c2C(=O)N[C@@H](Cc2ccccc2)C(=O)OCc2ccccc2)cc1,5,5,-6%,31*,7,32
O=C(O)c1nn(Cc2nc3ccccc3o2)c(=O)c2ccccc12,3,-77*,?,6,.,7
CCOC(=O)[C@]12CCCC=C1N(Cc1ccc(Cl)cc1Cl)C(=O)[C@H](CC(=O)NCCC(C)C)C2,.,.,.,-8,.,?

# Compound activity: PubChem BioAssay, National Center for Advancing Translational Sciences (NCATS)
